Most compounds without a hit are left out; they make up all but 12% or so of the library.
PI5P4K alpha inh: qHTS for Inhibitors of phosphatidylinositol 5-phosphate 4-kinase (PI5P4K); PI5P4Kalpha enzyme, ADP-Glo luminescence, 60 min; active compounds read low; AID 652105, 2013; 1.2% of 330,000 active; Phosphatidylinositol 5-phosphate 4-kinase type-2 alpha (Homo sapiens), P48426; max response, %; active = max response of -50% or lower; inconclusive = between -30% and -50%; inactive = -30% or higher; also: value at the top dose of about 77 µM; % is scaled to controls: 0 for no effect and ±100 for the full control effect
Target sequence (P48426 whole entry, looked up): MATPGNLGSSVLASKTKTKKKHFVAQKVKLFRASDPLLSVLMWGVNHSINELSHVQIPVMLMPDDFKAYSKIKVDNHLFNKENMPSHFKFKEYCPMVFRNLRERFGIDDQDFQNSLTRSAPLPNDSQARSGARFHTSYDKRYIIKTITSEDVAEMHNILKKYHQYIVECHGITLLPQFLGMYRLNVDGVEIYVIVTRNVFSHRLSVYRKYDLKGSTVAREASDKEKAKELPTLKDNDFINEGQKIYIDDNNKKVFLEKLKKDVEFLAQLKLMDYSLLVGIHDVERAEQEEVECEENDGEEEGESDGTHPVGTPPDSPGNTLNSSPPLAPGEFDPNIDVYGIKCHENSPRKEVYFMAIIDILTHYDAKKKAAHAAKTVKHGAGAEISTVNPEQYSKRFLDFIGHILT
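Quantitative HTS of the MLSMR library against PI5P4Kalpha with substrate. ATP added last at 5 microM final; room temperature, 60 minutes. Remaining ATP depleted, ADP converted and read as luminescence.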
BAZ2B inh: qHTS Assay for Inhibitors of BAZ2B; 4.4% of 360,000 active; AlphaScreen BAZ2B-H3K14Ac peptide displacement; Potency, µM (series often up to 114 µM), for inactives: at the highest dose activity change, negative = inhibition, hits mostly inhibitors; Bromodomain adjacent to zinc finger domain protein 2B (Homo sapiens), Q9UIF8; also: potency is read from the fitted curve at half-maximal effect; % is scaled to controls: 0 for no effect and ±100 for the full control effect; nearly all actives have a fitted effect of over 60% in size
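Complex of BAZ2B and biotin-H3K14Ac (50 nM apiece) forms over 30 min at RT, then faces library compounds up to 110 uM for another 30 min; AlphaScreen beads added, 20 min dark incubation, luminescence read.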
HP1b binding inh: HTS for Inhibitors of HP1-beta Chromodomain Interactions with Methylated Histone Tails; Chromobox protein homolog 1 (Homo sapiens), P83916; AlphaScreen HP1-beta / biotin-H3K9me3 peptide binding; Potency, µM (doses to about 114 µM), for inactives: at the top dose activity change, negative = inhibition, most hits filed as inhibitors; 0.56% of 390,000 active; AID 540317, 2011; also: potency is read from the fitted curve at half-maximal effect; nearly all actives have a fitted effect of over 70% in size
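HP1-beta protein (50 nM final) preincubated 30 min at room temperature with biotinylated H3(1-18)K9me3 peptide (50 nM) in PBS pH 7.4, 0.01% Tween-20, then compound added for 30 min. AlphaScreen streptavidin donor/nickel chelate acceptor beads (10 ug/mL final), 30 min dark, luminescence read.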
JMJD2A Tudor: qHTS Assay for Inhibitors of JMJD2A-Tudor Domain | AlphaScreen JMJD2A-Tudor / H3K4me3 peptide binding | Potency, µM (top dose mostly 114 µM), for the others: at the top dose activity change, negative = inhibition, usual class: inhibitors | 4.4% of 390,000 active; also: potency is read from the fitted curve at half-maximal effect; % is scaled to controls: 0 for no effect and ±100 for the full control effect; nearly all actives have a fitted effect of over 50% in size
PLK1 PBD block: qHTS for Inhibitors of PLK1-PDB (polo-like kinase 1 - polo-box domain): Primary Screen; Serine/threonine-protein kinase PLK1 (Homo sapiens), P53350; Plk1 PBD binding of FITC phosphopeptide, fluorescence polarization; Potency, µM, inactives show max response, negative = inhibition, hits mostly inhibitors; 2.8% of 360,000 active; AID 720504, 2013; also: potency is read from the fitted curve at half-maximal effect; series mostly up to about 57 µM; % is scaled to controls: 0 for no effect and ±100 for the full control effect; nearly all actives have a fitted effect of over 65% in size
G9a block: qHTS Assay for Inhibitors of Histone Lysine Methyltransferase G9a. Histone-lysine N-methyltransferase EHMT2 (Homo sapiens), Q96KQ7. G9a H3K9 monomethylation, AlphaScreen, 2 h. Potency, µM (titrated, usually from 102 µM), inactives show at the top dose activity, negative = inhibition, actives largely listed as inhibitors. 8.8% of 350,000 active; also: potency is read from the fitted curve at half-maximal effect; % is scaled to controls: 0 for no effect and ±100 for the full control effect; nearly all actives have a fitted effect of over 75% in size
Target sequence (Q96KQ7 913-1193 limits assumed): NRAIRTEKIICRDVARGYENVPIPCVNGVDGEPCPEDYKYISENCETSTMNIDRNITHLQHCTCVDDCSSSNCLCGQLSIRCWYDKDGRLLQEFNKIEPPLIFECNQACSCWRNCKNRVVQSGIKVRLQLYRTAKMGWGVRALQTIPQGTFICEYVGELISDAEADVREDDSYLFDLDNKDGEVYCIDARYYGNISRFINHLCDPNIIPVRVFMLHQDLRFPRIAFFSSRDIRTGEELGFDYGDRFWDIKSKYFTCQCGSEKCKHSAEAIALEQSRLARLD
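Methyltransferase reactions run at room temperature for 2 h (20 nM enzyme, 500 nM biotin-H3K9 peptide, 20 uM SAM) after a 15 min compound preincubation; product detected by AlphaScreen beads and anti-H3K9me1 antibody.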
Numbers without * were called inactive; [ ] = dose if it differs, or a comment. Unless noted, calls follow the shape of the dose curve; as a rule, active = well fitted curve in the direction sought with a large enough effect; inconclusive = small, poorly fitted or top-dose-only effect, or another doubt; inactive = no such curve, though single readings can be large; an effect the other way counts as inactive or inconclusive.

`COCC(COS(N)(=O)=O)C(C)C` (centres undefined) gave PI5P4K alpha inh 4, BAZ2B inh -1%, HP1b binding inh 44%, JMJD2A Tudor -6% and PLK1 PBD block -1%.
For O=C(NCC(c1ccc(F)cc1)N1CCOCC1)c1nn(-c2ccccc2)c(=O)c2ccccc12 (centres undefined) the results were PI5P4K alpha inh 5, BAZ2B inh -3%, HP1b binding inh 29%, JMJD2A Tudor -6%, PLK1 PBD block -13% and G9a block 10%[59 µM].
CC1CN(C(=O)COc2ccc3ccccc3c2Br)CC(C)O1 (centres undefined) was read as PI5P4K alpha inh -5, BAZ2B inh 1%, HP1b binding inh 26%, JMJD2A Tudor 1% and PLK1 PBD block -4%.
O=C(Cn1c(=S)[nH]c2ccccc21)c1ccccc1 was read as PI5P4K alpha inh 1, BAZ2B inh -1%, HP1b binding inh 42%, JMJD2A Tudor inconclusive, PLK1 PBD block -23% and G9a block 3.5µM*.
`O=C1CNC(=O)/C1=C/c1ccc(Br)cc1` gave PI5P4K alpha inh 1, BAZ2B inh -6%, HP1b binding inh 38%, JMJD2A Tudor -18% and PLK1 PBD block 7.5µM*.
For Cc1ccc(C(=O)C2CCN(CC(=O)Nc3ccc(N(C)C)cc3)CC2)cc1 the results were BAZ2B inh -79%, HP1b binding inh -47%, JMJD2A Tudor 45µM*, PLK1 PBD block -8% and G9a block 40µM*.
`O=C(CCNC(=O)c1ccc([N+](=O)[O-])cc1)Nc1cccc(S(=O)(=O)N2CCOCC2)c1` gave PI5P4K alpha inh 0, BAZ2B inh 0%, HP1b binding inh 32%, JMJD2A Tudor -2%, PLK1 PBD block 0% and G9a block inconclusive.
O=c1cc(CN2CCN(Cc3ccccc3)CC2)c2cc(Cl)ccc2o1 was read as PI5P4K alpha inh 3, BAZ2B inh 7%, HP1b binding inh 35%, JMJD2A Tudor -21%, PLK1 PBD block -3% and G9a block 45µM*.
For COc1ccc(OCC(=O)NC(=O)c2ccccc2OC)c([N+](=O)[O-])c1 the results were PI5P4K alpha inh -1, BAZ2B inh -37%, HP1b binding inh -2%, JMJD2A Tudor -25%, PLK1 PBD block -1% and G9a block 50µM*.
For Cc1c(-c2nnc(SCC(=O)Nc3ccc(Cl)cc3)o2)nnn1-c1ccc(F)cc1 the results were BAZ2B inh -5%, HP1b binding inh 19%[57 µM], JMJD2A Tudor -22% and G9a block 16%[59 µM].
Screening c1ccc(-c2cn(-c3ccccc3)c3ncnc(N4CCCCC4)c23)cc1 returned PI5P4K alpha inh 20, BAZ2B inh -13%, HP1b binding inh 16%, JMJD2A Tudor -26%, PLK1 PBD block 1% and G9a block inconclusive.
Screening CCC1(C)Cc2c(sc3nn[nH]c(=O)c23)CO1 (centres undefined) returned BAZ2B inh -3%, HP1b binding inh -19%, JMJD2A Tudor -11%, PLK1 PBD block 21µM* and G9a block 40µM*.
`Cn1c(=O)c2c(ncn2CC(=O)OCCCC(=O)c2ccc(Br)cc2)n(C)c1=O` gave PI5P4K alpha inh 0, HP1b binding inh -1%, JMJD2A Tudor -10% and PLK1 PBD block -1%.
For COc1ccc2c(c1)c(=O)oc1cc(OCC(=O)N3CCCC(C)C3)ccc12 (centres undefined) the results were PI5P4K alpha inh -11, BAZ2B inh -1%, HP1b binding inh 13%, JMJD2A Tudor -24%, PLK1 PBD block -7% and G9a block 0%[12.7 µM].
Fc1cccc(CN2CCSCC2)c1 was read as PI5P4K alpha inh -1, BAZ2B inh 50µM*, HP1b binding inh inconclusive, JMJD2A Tudor 20µM*, PLK1 PBD block -10% and G9a block 25µM*.
Screening Cc1ccc2cc(CN(C)C(=O)c3cccc(Cl)c3)c(=O)[nH]c2c1 returned BAZ2B inh -5%, HP1b binding inh 12%, JMJD2A Tudor -11% and G9a block -7%[59 µM].
Screening CCOc1ccc(-c2nc(C#N)c(N3CCN(Cc4ccccc4)CC3)o2)cc1 returned PI5P4K alpha inh 2, BAZ2B inh inconclusive, HP1b binding inh inconclusive, JMJD2A Tudor inconclusive, PLK1 PBD block -1% and G9a block 10µM*.
CCOC(=O)c1ccc(N2C(=O)C=CC2=O)cc1 was read as PI5P4K alpha inh inconclusive, BAZ2B inh inconclusive, HP1b binding inh 20µM*, JMJD2A Tudor 22µM*, PLK1 PBD block 3.8µM* and G9a block inconclusive.
`NC(=S)NN=C(c1ccc(Br)cc1)C1CC1` gave PI5P4K alpha inh -1, HP1b binding inh inconclusive, JMJD2A Tudor 0.79µM* and PLK1 PBD block -2%.
O=C(N/N=C/c1cccc([N+](=O)[O-])c1O)c1cccs1 was read as PI5P4K alpha inh -51*, BAZ2B inh 22µM*, HP1b binding inh 3%, JMJD2A Tudor 50µM*, PLK1 PBD block -1% and G9a block 50µM*.
`Cc1cc2c(N)cccc2nn1` gave PI5P4K alpha inh inconclusive, BAZ2B inh 79µM*, HP1b binding inh 5%, JMJD2A Tudor -25%, PLK1 PBD block -22% and G9a block 2.8µM*.
For O=C(O)c1cccc(Cn2c(Cl)c(/C=N/NC(=O)c3cc4ccccc4cc3O)sc2=O)c1 the results were PI5P4K alpha inh -73*, BAZ2B inh 25µM*, HP1b binding inh inconclusive, JMJD2A Tudor 79µM*, PLK1 PBD block 27µM* and G9a block 10µM*.
For CCn1c(C)nc2cc(C(=O)NNS(=O)(=O)c3ccc(C)c(C)c3)ccc21 the results were PI5P4K alpha inh 5, BAZ2B inh -7%, HP1b binding inh 13%, JMJD2A Tudor -24%, PLK1 PBD block -10% and G9a block -28%[59 µM].
Cc1cc2c(s1)c1cnn(Cc3cc(F)c(F)c(F)c3)c(=O)c1n2C was read as JMJD2A Tudor -19%.
For CCOC(=O)CCCNC(=O)CSc1nc2ccc(OCC)cc2[nH]1 the results were PI5P4K alpha inh 3, BAZ2B inh 3%, HP1b binding inh 27%, JMJD2A Tudor -20%, PLK1 PBD block -9% and G9a block -8%[0.0925 µM].
Screening CN(c1ccc(O)cc1)c1nc(-c2cccs2)cs1 returned PI5P4K alpha inh 12, BAZ2B inh -23%, HP1b binding inh inconclusive, JMJD2A Tudor inconclusive, PLK1 PBD block -12% and G9a block -9%.
CCOc1ccc(NC(=O)CN(C)C(=O)c2ccc(OCC(=O)N3CCOCC3)c(OC)c2)cc1OCC was read as PI5P4K alpha inh 2, HP1b binding inh 31%, JMJD2A Tudor -6% and PLK1 PBD block 3%.
For CCc1ccc(NC(=O)Nc2ccccc2OCc2cc(=O)n3ccccc3n2)cc1 the results were BAZ2B inh 4%, HP1b binding inh 8%[57 µM], JMJD2A Tudor -16% and G9a block 7%[59 µM].
